# Laboratory results from PubChem BioAssay AID588335 (The Scripps Research Institute Molecular Screening Center, 2011).
# Out of some 360,000 compounds screened, about 4,500 (1.2%) were called active. The entries come from a sample that favours actives as a whole. A number with no mark means an inactive call. Cut-off read from the data, not from the text of the source: active = inhibition above about 30%; inactive = the rest.
# Assay: GDH-TPI coupling enzyme inhibitors, primary screen, artefact control for M. tuberculosis FBA inhibitor project, biochemical, absorbance, full deck (AID 588335);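 note: 0% = DMSO wells and 100% = wells lacking the enzyme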
# Conditions: GDH-TPI coupled enzyme counterscreen, NADH absorbance; at 4.8 µM; stronger effect = higher value
row,Compound,inhibition
1,CCSc1nc2c(c(=O)[nH]1)C(c1cccnc1)C(C(=O)OC(C)C)=C(C)N2 (stereo not given),0.91%
2,Cc1c(N=Nc2ccc(N(C)C)cc2)c(=O)n(-c2ccccc2)n1C,7.74%
3,O=C(CCCCO)c1ccc(O)c(Cl)c1,29.1%
4,CC1C(=O)N2CCCc3cc(S(=O)(=O)NCc4ccc(F)cc4)cc1c32 (stereo not given),6.01%
5,Cc1ccc(C(=O)Nc2nnc(-c3ccncc3)s2)o1,36.5% (active)
6,CCOC(=O)c1c(C(C#N)C#N)cc(C)nc1C,34.7% (active)
7,C/C(=N\NC(=O)c1ccc(NS(=O)(=O)c2cccs2)cc1)c1ccc2ccccc2c1,32.1% (active)
8,COc1cc(NC(=O)C2=CC(c3ccco3)=NS(=O)(=O)N2C)cc(OC)c1OC,30.4%
9,CC1(C)C[C@H]2C3=CCC4[C@@]5(C)CC[C@H](O)[C@](C)(CO)C5CC[C@@]4(C)[C@]3(C)C[C@@H](O)[C@@]2(CO)[C@@H](O)[C@@H]1O (stereo not given in full),8.82%
10,CC1(C)Cc2ccccc2/C(=C/C(=O)c2ccccc2)N1,4.27%
11,COc1cc(OC)c(C(=O)NNC(=O)c2ccc(NS(=O)(=O)c3cccs3)cc2)cc1OC,12.8%
12,COC(=O)N/N=C/c1ccc(-c2ccc(Cl)c(Cl)c2)o1,31.5% (active)
13,Cc1[nH]c2ccccc2c1/C=C(/C#N)C(=O)NC(C)C,6.92%
14,Cn1c(=O)cc(OCC(=O)N2CCN(c3ccccc3F)CC2)c2ccccc21,2.59%
15,CCC(CC)C(=O)Nc1cccc(C(=O)N2CCCC2)c1,2.12%
16,O=C(CCc1ccc(S(=O)(=O)N2CCOCC2)cc1)OCC(=O)c1ccc(Br)cc1,-6.33%
17,C=CCn1c(=NC(=O)c2ccc(S(=O)(=O)N3CCCC3)cc2)sc2cc(NC(C)=O)ccc21,28.4%
18,Cc1cc(N2CCN(c3ccc(F)cc3)CC2)n2ncnc2n1,-5.36%
19,COc1ccccc1CCNC(=O)C1CCN(C(=O)/C=C/c2ccccc2)CC1,1.82%
20,Cn1c(=NC(=O)c2cnccn2)sc2ccccc21,29.1%
21,CCN(CC)c1ccc(/C=N/Nc2nc(C)cc(C)n2)c(O)c1,31.7% (active)
22,COc1cccc(C(=O)NC(=O)Nc2nc(C)cc(C(F)(F)F)n2)c1,-10%
23,CCOC(=O)c1ccccc1NS(=O)(=O)c1c(C)nc2sccn2c1=O,15%

row,Compound,inhibition
1,COc1ccc(NC(=O)CCCNC(=O)Cn2cnc3sc4c(c3c2=O)CCCC4)cc1OC,4.67%
2,O=C(Nc1ccc(Cl)cc1)c1cccc(OC(=S)N2CCOCC2)c1,-5.96%
3,CC(C)c1cc(C(=O)N/N=C/C(Br)=C/c2ccccc2)n[nH]1,36.9% (active)
4,Cc1ccc(N2C(=O)C3C4C=CC(CC4)C3C2=O)cc1Cl (stereo not given),0%
5,COc1cc(C(=O)NN(CCC#N)C2=NS(=O)(=O)c3ccccc32)cc(OC)c1OC,4.46%
6,Nc1nc(NCCCN2CCOCC2)nc(Nc2ccccc2)c1[N+](=O)[O-],28.5%
7,COc1ccc(C#Cc2c(-c3ccc(OC)cc3)oc3ccc(-c4ccc5c(c4)OCO5)cc23)cc1,5.83%
8,Cc1c(C(=O)NCCN2C(=O)S/C(=C\c3cccs3)C2=O)cccc1[N+](=O)[O-],39.5% (active)
9,COc1ccccc1CNC(=O)COn1nnc2ccc(S(=O)(=O)N3CCOCC3)cc21,-5.57%
10,CCOc1cc(/C=N/NC(=O)CN2CCCCC2)ccc1O,21.8%
11,CCN(C(=O)COC(=O)c1cc(S(=O)(=O)N2CCc3ccccc32)ccc1OC)C1CCS(=O)(=O)C1 (stereo not given),-2.55%
12,CCCn1c(C(=O)c2ccccc2OC)nc2ccccc21,8.57%
13,O=C(Cc1ccccc1)Nc1cccc(C(=O)N/N=C/c2ccco2)c1,12.2%
14,CC(=O)c1ccc(Nc2nc(C(N)c3ccccc3)cs2)cc1 (stereo not given),32% (active)
15,Cc1cc(=O)oc2c3c(cc(OCC(=O)N[C@H](C(=O)O)c4ccccc4)c12)OC(C)(C)CC3,31.4% (active)
16,COc1ccccc1NC(=O)CSc1nc2sc3c(c2c(=O)n1-c1ccccc1)CCN(C)C3,33.1% (active)
17,CC(Oc1cc2oc(=O)c3c(c2cc1Cl)CCCC3)C(=O)NCc1ccncc1 (stereo not given),30.8% (active)
18,Cc1ccc(NC(=O)/C(=C\c2ccccc2)NC(=O)c2ccco2)cc1,21.3%
19,CC(C)(C)c1ccc(S(=O)(=O)NC(=O)C2(C)CCN2C(=O)CC2CC2)cc1 (stereo not given),0.89%
20,CCN1C(=O)[C@H]2[C@@H](c3ccc(SC4CCCCC4)c(OC)c3)N[C@@](Cc3ccccc3)(C(=O)OC)[C@H]2C1=O,9.48%
21,COc1ccc(S(=O)(=O)N(C)CC(=O)Nc2ccc3c(c2)OCCO3)cc1OC,5.05%
22,Cc1cc(/C=N/Nc2ccc([N+](=O)[O-])cn2)c(C)n1-c1cccc(C(=O)O)c1,38% (active)
23,O=C(CN1C(=O)NC2(CCCC2)C1=O)OCCOc1ccc(F)cc1,-5.15%

row,Compound,inhibition
1,COc1ccc2c3c(c(=O)oc2c1OCC(=O)C(C)(C)C)CCCC3,-0.64%
2,CCOc1ccc(NC(=S)NC(=O)/C=C/c2ccc(OC)cc2)c([N+](=O)[O-])c1,11.6%
3,COc1cccc(N2CC(C(=O)NCc3n[nH]c(=O)c4ccccc34)CC2=O)c1 (stereo not given),3.52%
4,CSc1ccccc1NC(=O)c1cnc2sc(C)cn2c1=O,32.6% (active)
5,Cc1nnc(SCc2cccc(Cl)c2)n(N)c1=O,-5.68%
6,CC1CCN(C(=O)Cn2cc(C(=O)c3ccco3)c3ccccc32)CC1,21.1%
7,O=C1NC(c2ccccc2)CCC1(Cl)Cl (stereo not given),3.97%
8,O=C1CSC(=S)N1/N=C/c1ccc(O)c([N+](=O)[O-])c1,1.6%
9,CCOC(=O)C1(Cc2ccccc2C)CCCN(C(=O)c2ccc(COC)o2)C1 (stereo not given),6.53%
10,CCOc1ccc2[nH]c(=O)c(CN(CCCO)C(C)=O)cc2c1,10.1%
11,CCOC(=O)c1cc(S(=O)(=O)NCCc2ccc(OC)c(OC)c2)cn1C,1.68%
12,COc1cccc(N2CCN(c3ccc4nnc(CCC(=O)N5CCN(C)CC5)n4n3)CC2)c1,-6.09%
13,CCN1C(=O)[C@H]2[C@@H](c3ccccc3)N[C@]3(CCCN(Cc4ccc(C)cc4)C3=O)[C@H]2C1=O,-3.32%
14,CC1(C)CC(=O)C(C2c3ccccc3S(=O)(=O)c3ccccc32)C(=O)C1,3.51%
15,CCOC(=O)C(C)n1cnc2c(nnn2-c2cccc(OC)c2)c1=O (stereo not given),-6.44%
16,Cc1occc1C(=O)N/N=C/c1ccc(-c2cccc([N+](=O)[O-])c2)o1,34% (active)
17,COC(=O)c1cc(NC(=O)CC2C(=O)NCCN2C(=O)c2ccc(F)cc2)cc(C(=O)OC)c1 (stereo not given),3.86%
18,CCCCCCCC(=O)OC(CN1CCCCCC1)CN1CCCC1=O (stereo not given),4.02%
19,Cn1ccc(=Nc2ccc(NC(=O)c3ccc(N=c4ccn(C)c5ccc([N+](=O)[O-])cc45)cc3)cc2)cc1,13.7%
20,O=C(N/N=C/c1ccco1)c1ccc(C(=O)N/N=C/c2ccco2)o1,47.5% (active)
21,O=C(O)CC(Cc1ccccc1)C(=O)Nc1ccc([N+](=O)[O-])cc1 (stereo not given),19.3%
22,C/C(=N\NS(=O)(=O)c1cccc([N+](=O)[O-])c1)c1cc2ccccc2o1,22.8%
23,CC(Sc1cccc[n+]1[O-])C(=O)Nc1cccc(S(=O)(=O)N2CCOCC2)c1 (stereo not given),0%

row,Compound,inhibition
1,Cc1ccc(C(=O)N/C(=C/c2cccnc2)C(=O)O)cc1,1.45%
2,CC(C)N=C1CCCC1C(=S)SSC(=S)C1CCCC1=NC(C)C (stereo not given),32.4% (active)
3,Cc1ccc(S(=O)(=O)N(NC2=NS(=O)(=O)c3ccccc32)C(=O)c2ccccc2)cc1,4.78%
4,CCCOc1cccc(C(=O)Nc2nnn(CCC)n2)c1,3.11%
5,COCCN1C(=O)C(=O)/C(=C(/O)c2ccc(S(=O)(=O)N3CCOCC3)cc2)C1c1ccc(OC)c(OC)c1 (stereo not given),9.09%
6,CCN(CC)C(=O)CSc1nc2ccccc2n1CC(=O)N1CCN(c2ccccc2OC)CC1,-6.21%
7,CN(C(=O)CCNC(=O)Cn1ccc2ccccc2c1=O)c1ccc(Br)cc1,1.56%
8,O=C(NCc1ccccc1Cl)C1CCN(c2ncnc3c2nc2n3CCCCC2)CC1,-11.1%
9,CCC(C)C1(C2CCCC2)NC(=O)NC1=O (stereo not given),0.88%
10,COc1cccc(NC(=O)CCc2nnc3ccc(N4CCC(C)CC4)nn23)c1,3.45%
11,CN1CCCc2cc(C#N)c(=O)[nH]c21,34.1% (active)
12,CC(=O)Nc1nc(C)c(-c2csc(Nc3ccc(S(N)(=O)=O)cc3)n2)s1,33.8% (active)
13,O=C(CCNS(=O)(=O)c1ccc(Br)s1)NCc1ccccc1Cl,-5.73%
14,NS(=O)(=O)c1ccc(NC(=O)COC(=O)c2cc3ccccc3oc2=O)cc1,32.9% (active)
15,COc1ccc(/C=C/C(=O)NC(=S)NN2CCCCC2c2cccnc2)cc1 (stereo not given),10.5%
16,CCOC(=O)Cn1c(=O)n(Cc2ccc(OC)cc2)c(=O)c2cccnc21,5%
17,CC1(c2ccc(Cl)cc2Cl)NC(=O)N(CC(=O)Nc2cccnc2Cl)C1=O (stereo not given),0%
18,O=C(NCCCn1ccnc1)/C(=C\c1ccccc1F)NC(=O)c1ccccc1,-0.75%
19,COc1ccc(C(=O)CN2C(=O)NC(C)(c3ccc(C)cc3)C2=O)cc1OC (stereo not given),-0.32%
20,CC(N=Cc1nc(-c2ccccc2)oc1O)c1ccccc1 (stereo not given),46.8% (active)
21,CCO[C@@H]1OC(C(N)=O)=C[C@H](c2ccc(Br)cc2)[C@H]1CCCO,-4.48%
